According to PubChem BioAssay (NCATS):
Inconclusive results are not listed. The source made the active and inactive calls. Unless noted, the call rests on the fitted dose curve; in most records, active means well fitted curve in the direction sought with a large enough effect; inconclusive means small, poorly fitted or top-dose-only effect, or another doubt; inactive means no such curve, though single readings can be large; an effect the other way counts as inactive or inconclusive.

What was measured:
[1] = NS1 protein of Zika virus - qHTS assay to identify small molecule inhibitors in human HEK 293 cells (AID 1347053); further: series mostly up to about 46 µM; nearly all actives have a fitted effect of over 55% in size
In short: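 Inhibition of NS1 expression was scored in HEK 293 cells given compound 1 h ahead of MR766 virus (MOI = 0.5). Following 24 h at 37 C, two anti-NS1 antibodies generated a TR-FRET signal, scaled between uninfected and infected controls.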

[2] = target: T1, Tyrosine-protein phosphatase non-receptor type substrate 1 (Homo sapiens) + Leukocyte surface antigen CD47 (Homo sapiens) (UniProt P78324+Q08722); assay: CD47-SIRPalpha protein protein interaction - LANCE assay qHTS validation (AID 1347057; active means well fitted curve in the direction sought with a large enough effect in the signal ratio, with a control signal flat, not every such curve was filed as active; the % refers to the signal ratio; further: series mostly up to about 38 µM)
In short: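 First, His-tagged CD47 and Eu-labelled anti-His antibody met the compound for 30 min; next, site-specifically biotinylated SIRPalpha was added for 30 min; finally streptavidin-APC was added before reading the TR-FRET ratio.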

[3] = target: T1, Tyrosine-protein phosphatase non-receptor type substrate 1 (Homo sapiens) + Leukocyte surface antigen CD47 (Homo sapiens); assay: CD47-SIRPalpha protein protein interaction - HTRF assay qHTS validation (AID 1347058; active means well fitted curve in the direction sought with a large enough effect in the signal ratio, not every such curve was filed as active; the % refers to the signal ratio;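 further: recombinant soluble extracellular CD47 with His tag and biotinylated SIRPalpha domains; series mostly up to about 38 µM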)
In short: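 TR-FRET read (Ch1/Ch2 ratio) of soluble extracellular CD47 and Avi-biotinylated SIRPalpha domains in PBS pH 7.4 with 0.05% IGEPAL; 7-point compound titration. Sequential 30 min room-temperature steps; non-biotinylated SIRPalpha as control inhibitor.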

[4] = target: T1, Tyrosine-protein phosphatase non-receptor type substrate 1 (Homo sapiens) + Leukocyte surface antigen CD47 (Homo sapiens); assay: CD47-SIRPalpha protein protein interaction - Alpha assay qHTS validation (AID 1347059);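 further: bead proximity luminescence from CD47 binding SIRPalpha after compound preincubation with SIRPalpha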
In short: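 Binding is measured by AlphaScreen proximity: Ni-NTA acceptor beads capture His-CD47, streptavidin donor beads capture biotin-SIRPalpha. Each of three additions (SIRPalpha with compound, CD47, beads) incubates 30 min at room temperature protected from light.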

[5] = target: Parathyroid hormone/parathyroid hormone-related peptide receptor (Homo sapiens) (UniProt Q03431); assay: qHTS for PTHR1 Agonists: Optimization Screen against the NCGC LOPAC library (AID 1347079);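 further: GloSensor cAMP luminescence in HEK-293 GP2 cells expressing human PTHR1 with IBMX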
In short: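 Agonist readout: GloSensor cAMP luminescence, read after 15 min at room temperature. HEK-293-derived GP2 line carries PTHR1; compounds tested as a titration for 1 hr at 37C in presence of IBMX. M-PTH (1-15) served as control.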

Measured: Potency

T1 sequence (P78324 whole entry, looked up): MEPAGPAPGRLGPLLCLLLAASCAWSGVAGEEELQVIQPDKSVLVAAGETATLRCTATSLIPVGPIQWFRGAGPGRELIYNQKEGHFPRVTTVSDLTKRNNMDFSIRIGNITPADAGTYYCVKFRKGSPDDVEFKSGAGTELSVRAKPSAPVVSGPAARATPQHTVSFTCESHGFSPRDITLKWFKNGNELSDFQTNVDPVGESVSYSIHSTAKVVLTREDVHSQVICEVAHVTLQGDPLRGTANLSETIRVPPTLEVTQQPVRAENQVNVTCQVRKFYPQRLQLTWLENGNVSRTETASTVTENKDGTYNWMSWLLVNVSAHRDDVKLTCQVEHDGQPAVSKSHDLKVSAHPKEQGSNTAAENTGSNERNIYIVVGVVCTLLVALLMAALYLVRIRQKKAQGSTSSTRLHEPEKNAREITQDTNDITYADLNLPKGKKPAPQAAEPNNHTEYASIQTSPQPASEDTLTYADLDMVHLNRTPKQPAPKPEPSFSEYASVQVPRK
T1 sequence (Q08722 whole entry, looked up): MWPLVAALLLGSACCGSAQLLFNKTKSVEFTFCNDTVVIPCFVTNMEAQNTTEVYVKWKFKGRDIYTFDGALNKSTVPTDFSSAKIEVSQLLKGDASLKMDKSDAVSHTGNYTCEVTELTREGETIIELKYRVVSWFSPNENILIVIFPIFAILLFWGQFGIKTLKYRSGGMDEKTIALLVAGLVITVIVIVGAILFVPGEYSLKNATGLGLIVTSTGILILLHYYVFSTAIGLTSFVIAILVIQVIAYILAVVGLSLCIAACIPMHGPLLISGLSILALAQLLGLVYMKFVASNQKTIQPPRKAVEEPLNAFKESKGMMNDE
Parathyroid hormone/parathyroid hormone-related peptide receptor (Homo sapiens), sequence (Q03431 whole entry, looked up): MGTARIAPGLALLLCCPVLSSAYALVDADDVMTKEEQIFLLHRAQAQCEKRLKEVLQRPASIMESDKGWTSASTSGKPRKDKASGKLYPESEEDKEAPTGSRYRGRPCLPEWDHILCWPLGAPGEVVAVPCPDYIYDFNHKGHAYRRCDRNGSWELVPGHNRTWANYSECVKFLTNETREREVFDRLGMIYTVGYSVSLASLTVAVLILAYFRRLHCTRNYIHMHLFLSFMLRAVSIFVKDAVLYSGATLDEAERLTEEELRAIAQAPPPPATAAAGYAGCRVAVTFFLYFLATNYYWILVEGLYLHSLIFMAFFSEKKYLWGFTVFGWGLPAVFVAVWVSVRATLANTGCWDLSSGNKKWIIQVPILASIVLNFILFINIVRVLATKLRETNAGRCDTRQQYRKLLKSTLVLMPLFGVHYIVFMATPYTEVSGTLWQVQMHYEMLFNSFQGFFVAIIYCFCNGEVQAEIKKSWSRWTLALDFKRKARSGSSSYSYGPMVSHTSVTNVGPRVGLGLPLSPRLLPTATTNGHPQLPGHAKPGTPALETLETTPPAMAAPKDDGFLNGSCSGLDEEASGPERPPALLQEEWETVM

Brc1cc2c(cc1[C@H]1Nc3ccccc3[C@H]3C=CC[C@H]31)OCO2
not listed: [5]
inactive: all other assays above

CCNc1nc2c(ncn2[C@H]2C[C@H](O)[C@@H](CO)O2)c(=O)[nH]1
not listed: [5]
inactive: all other assays above

Nc1ccn([C@@H]2O[C@H](CO)[C@@H](O)[C@@H]2O)c(=O)n1
inactive: [1]

CCCC(CCC)C(=O)OC1CC2CCC(C1)[N+]2(C)C (configuration not stated)
not listed: [5]
inactive: all other assays above

O=C(Nc1ccc2[nH]ncc2c1)C1CCC1
not listed: [5]
inactive: all other assays above

CNCC[C@H](Oc1ccc(C(F)(F)F)cc1)c1ccccc1
inactive: [1]

NC[C@H]1O[C@@H](n2cnc3c(N)ncnc32)[C@H](O)[C@@H]1O
inactive: all assays above

Nc1nc2c(ncn2[C@@H]2O[C@H](CO)[C@@H](O)[C@@H]2O)c(=O)[nH]1
not listed: [5]
inactive: all other assays above

CO[C@H]1O[C@@H]2O[C@]3(C)CC[C@@H]4[C@@H](C)CC[C@H]([C@H]1C)[C@]24OO3
not listed: [5]
inactive: all other assays above

CN[C@H](CC(C)C)C(=O)N[C@H]1C(=O)N[C@@H](CC(N)=O)C(=O)N[C@H]2C(=O)N[C@H]3C(=O)N[C@H](C(=O)N[C@H](C(=O)O)c4cc(O)cc(O)c4-c4cc3ccc4O)[C@H](O)c3ccc(c(Cl)c3)Oc3cc2cc(c3O[C@@H]2O[C@H](CO)[C@@H](O)[C@H](O)[C@H]2O[C@H]2C[C@](C)(N)[C@H](O)[C@H](C)O2)Oc2ccc(cc2Cl)[C@H]1O
not listed: [5]
inactive: all other assays above

O=C1NCc2c1c1c3ccccc3[nH]c1c1[nH]c3ccccc3c21
not listed: [5]
inactive: all other assays above

COc1ccc(Br)cc1S(=O)(=O)NC(=O)/C=C/c1ccccc1Cc1ccc2ccccc2c1
not listed: [5]
inactive: all other assays above

COCCOc1cc2ncnc(Cl)c2cc1OCCOC
not listed: [5]
inactive: all other assays above

Nc1nc(Cl)nc2c1ncn2[C@@H]1O[C@H](CO)[C@@H](O)[C@H]1O
inactive: all assays above

CC1OC1P(=O)(O)O (configuration not stated)
not listed: [5]
inactive: all other assays above

CCNC(=O)[C@H]1O[C@@H](n2cnc3c(N)nc(NCCc4ccc(CCC(=O)O)cc4)nc32)[C@H](O)C1O (some centres not stated)
not listed: [5]
inactive: all other assays above

O=[N+]([O-])c1ccc(CNc2nc(NCc3cccc(C(F)(F)F)c3)nc3nc[nH]c23)cc1
not listed: [5]
inactive: all other assays above

CC(C)Cc1ccc([C@H](C)C(=O)O)cc1
inactive: all assays above

COc1ccccc1CN[C@@H]1CCCN[C@@H]1c1ccccc1
not listed: [5]
inactive: all other assays above

O=C(Nc1ccc2c(c1)CCN(Cc1ncn[nH]1)C2)c1ccccc1-c1ccc(C(F)(F)F)cc1
not listed: [5]
inactive: all other assays above
